# According to PubChem BioAssay (NCI):
# Several values for one entry are separate records, joined by “and”; a condition that tells them apart may be missing. Equal values may be shown once. About 83,000 compounds went through this panel and 20% of them were active in at least one assay; those are over-represented in the sample as a whole.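 Note: values are percent growth. 100 is the growth of untreated cells, values between 100 and 0 indicate rising inhibition; between -100 and 0 indicates cell death.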 Activity calls are given as the source filed them. The calls were made as follows: active = growth percent below 10; inactive = the rest.
# Test system: MDA-MB-468 breast
# Assay: NCI-60 one-dose screen, 48 h (100 = growth as untreated, 0 = no growth, -100 = all killed)
# Conditions: 10 µM unless noted
row,Compound,growth
1,CC(C)(CC(=O)O)CC(=O)O,96.4% (inactive)
2,O=C(COc1ccc(-c2nc3cc(Cl)c(Cl)cc3[nH]2)cc1)N=Nc1c(O)[nH]c2ccccc12,-49.5% (active)
3,O=C(COc1ccc(/C=C2\C(=O)Nc3cc(Cl)ccc32)cc1)Nc1ccc(Cl)cc1,86.8% (inactive)
4,Brc1cccc(/C=N/Nc2nc(N/N=C/c3cccc(Br)c3)nc(N3CCOCC3)n2)c1,1.09% (active)
5,COc1cc(/C=C2\C(=O)Nc3ccccc32)cc(OC)c1O,20.4% (inactive)
6,c1csc(-c2c3ccc(=[N+]4CCCCC4)cc-3oc3cc(N4CCCCC4)ccc23)c1,-90% (active)
7,CCC(=O)C(CC)c1cccc(OC)c1 (stereo not given),102% (inactive)
8,O=S(=O)(NCCNc1nccc(-n2cnc3ccccc32)n1)c1ccc(C(F)(F)F)cc1,26.4% (inactive)
9,O=C1C2=C(C(=O)c3c(O)ccc(O)c31)N(c1ccc(N3CCOCC3)nc1)Cc1ccccc1O2,-60.8% (active)
10,CC1c2ccccc2-c2ccccc2N1C (stereo not given),103% (inactive)
11,O=C(NOCCO)c1ccc2cncn2c1Nc1ccc(I)cc1F,107% (inactive)
12,O=c1c2cc(F)ccc2sc2c(NCCCNCCO)nc3ccc(F)cc3c12,39.7% (inactive)
13,Cc1cc(C)c(CC(=O)O)c(C)c1,111% (inactive)
14,Cc1ccc(-c2nc(C(Cl)Cl)nc3cc(-c4ccccc4)nn23)cc1,-54.2% (active)
15,O=C1/C(=C/c2ccc(-c3ccc(Br)cc3)o2)SC(=S)N1CCc1ccc(O)cc1,90.2% (inactive)
16,CCN(CC)CCNc1c(C)cc(CO)c(Cl)c1C,-8.33% (active)
17,O=C(NO)c1ccc(Cn2c(=O)n(-c3ccccc3F)c(=O)c3ccccc32)cc1,-10.8% (active)
18,Nc1ccn(C2OC(CO)C(O)C2F)c(=O)n1 (stereo not given),96.3% (inactive)
19,O=S(=O)(NC1c2ccccc2Oc2ccccc21)c1ccccc1,87.6% (inactive)
20,NC(=N\N=C/c1cccc([N+](=O)[O-])c1)/C(N)=N\N=C/c1cccc([N+](=O)[O-])c1,64.9% (inactive)

row,Compound,growth
1,COc1ccc(C/C(=C(\C)c2ccc(OCCN3CCCC3)cc2)c2ccc(OCCN3CCCC3)cc2)cc1,33.2% (inactive)
2,O=C1/C(=N/O)CCc2ccccc21,109% (inactive)
3,O=C1OC(Oc2ccc(Br)cc2)(c2ccccc2)c2ccccc21 (stereo not given),69.8% (inactive) and 75.1% (inactive)
4,CCCCCCOC(=O)c1cc(-c2ccc(F)cc2)nc2ccccc12,105% (inactive)
5,O=C(O)COCC(=O)O,93.6% (inactive)
6,CC(C)N1CCN(c2ccncc2S(=O)(=O)N2CCN(C)CC2)CC1,94.3% (inactive)
7,COc1ccc(/C=C\C(=O)/C=C/c2ccc(OC)cc2)cc1,18.7% (inactive)
8,N#Cc1c(-c2ccc(Cl)cc2)cc(-c2cc(O)ccc2O)nc1N,19.4% (inactive)
9,COc1ccc(C2=NN(c3ccc(S(N)(=O)=O)cc3)C(c3cn(-c4ccccc4)nc3-c3ccc(Cl)cc3)C2)cc1 (stereo not given),106% (inactive)
10,CC(C)C(=O)Nc1ccc(-c2nc(-c3cccc(O)c3)c(-c3ccnc(Br)c3)[nH]2)cc1,15.1% (inactive)
11,O=C(CCCCC(=O)Oc1c(Cl)cc(Cl)cc1[N+](=O)[O-])Oc1c(Cl)cc(Cl)cc1[N+](=O)[O-],113% (inactive)
12,O=C(c1ccccc1)C1CCC1,110% (inactive)
13,COc1nc2c(c(=O)n1C)N=C1c3ccccc3C(=O)C1C(c1ccccc1)N2 (stereo not given),82.5% (inactive)
14,CC(C)=CC/C=C(/C)[C@H]1CC[C@]2(C)[C@@H]1CC[C@@H]1[C@@]3(C)CC/C(=N/O)C(C)(C)[C@@H]3CC[C@]12C,47.7% [100 µM] (inactive)
15,CCN(CC)C(Cl)=Nc1ccc(Cl)cc1,103% (inactive)
16,CCN(CC)CCn1nc2c3c(cccc3c1=O)-c1ccccc1-2,25.9% (inactive)
17,CN(C)CCCN(CCC1CCCCC1)CCC1CCCCC1,-35.4% (active)
18,CSc1nc2c(c(=O)n1C)C(c1ccccc1)C1=C(N2)/C(=C/c2ccccc2)CCC1 (stereo not given),34.7% (inactive)
19,CN1CCN(c2nc(-c3cccnc3)nc3sc4c(c23)CCCCCC4)CC1,94.2% (inactive)
20,COc1cc2c3c(n(CCCNC4CCC4)c(=O)c2cc1OC)-c1cc2c(cc1C3=O)OCO2,30.6% (inactive)
